PubChem BioAssay (NCI)
About 79,000 compounds went through this panel and 15% of them were active in at least one assay; those are over-represented in the sample as a whole. Values without a mark were called inactive. Calls of active or inactive are those of the source. Rule as the data show it: active = growth inhibition above about 70%; inactive = the rest.

experiment: NCI Yeast Anticancer Drug Screen. Data for the mec2-1 strain (AID 157); conditions: S. cerevisiae mec2-1 strain, at 50.0 µM (retest, dose inferred, filed as 5.0), stronger effect = higher value
Outline: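 Strain: mec2-1 (DNA repair/cell cycle alteration). Compound exposure, then growth measured; inhibition expressed relative to vehicle.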

| Structure (SMILES) | growth inhibition |
| --- | --- |
| CC12CCC(=O)C=C1CCC1C2CCC2(C)C(O[Si](C)(C)OC3CCC4C5CCC6=CC(=O)CCC6(C)C5CCC34C)CCC12 (stereo unspecified) | 16% |
| CC1=C[C@H]2O[C@H]3C[C@H]4OC(=O)/C=C\C=C\C(=O)OCC[C@@H](C)[C@H](O)C(=O)OC[C@@]2(CC1)[C@@]4(C)[C@]31CO1 | 99% (active) |
| CCCCCCCC[As](C)(=O)O | -47% |
| OC1C2[C@@H](O)CCCN2C[C@@H](O)[C@H]1O (stereo partly specified) | 13% |
| COC1(O[C@H]2CC[C@H]3[C@@H]4CCC5=CC(=O)CC[C@]5(C)[C@H]4CC[C@]23C)CCCCC1 | 2% |
| O=[N+]([O-])c1ccc(CS(=O)(=O)C(Cl)(Cl)Cl)o1 | 100% (active) |
| CC([CH2][Hg][Cl])c1ccccc1 (stereo unspecified) | 100% (active) |
| CC(C)CC[CH2][Pb]([CH2]CCC(C)C)([CH2]CCC(C)C)[O]C(=O)C(Cl)(Cl)Cl | 99% (active) |
| COC1OC(OC)[CH]([Hg][Cl])C1OC (stereo unspecified) | 100% (active) |
| S=C=[N][Sn]([N]=C=S)([c]1ccccc1)[c]1ccccc1.c1ccc2nc(-c3ccc4ccccc4n3)ccc2c1 | 99% (active) |
| CSCCC([NH-])C(=O)O.CSCCC([NH-])C(=O)O.[Zn+2] (stereo unspecified) | 1% |
| C[PH+](C)C.C[PH+](C)C.[Au] | 89% (active) |
| O=C(O)C(Br)C(Br)C(=O)O.[Ag] (stereo unspecified) | 100% (active) |
| CCC1CN1P(=O)(Oc1ccccc1)N1CC1CC (stereo unspecified) | -42% |
| CCCCCc1cc(O)c(CCCC)c(O)c1 | 63% |
| N#CC(Cl)(Cl)CCl | 15% |
